High-throughput results: PubChem, National Center for Advancing Translational Sciences (NCATS)
Only some compounds are listed: those with a hit (about 0.62% of all), similar ones and a draw of the others.
Rango complex inh: inhibitors of Rango-importin beta complex formation; Q14974; Rango CFP/YFP FRET sensor + importin beta, 45 min; Potency, µM (titrated, usually from 92.2 µM), inactives show at the top dose inhibition of complex formation; hit rate 0.031% among 340,000; AID 540263;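 also: potency is read from the fitted curve at half-maximal effect; 0% = DMSO wells and 100% = buffer wells lacking importin beta; nearly all actives have a fitted effect of over 15% in size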
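Inhibition scored from the CFP 486 nm/YFP 530 nm FRET ratio 45 min after adding 0.125 microM importin beta to 50 nM Rango biosensor preincubated 5 min with compound (room temperature, PBS with DTT, Tween-20, BSA). No-importin wells as positive control.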
pAkt inh: blocks phosphorylation of Akt; activity change, % for hits at 50 µM; Neuro2A IGF-stimulated pAkt S473 HTRF, 20 min; stronger effect = lower value; hit rate 0.32% among 360,000; in the data active = activity change below about -80%; inconclusive = mostly about -51% to -80%; also: % is scaled to controls: 0 for no effect and ±100 for the full control effect
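Neuro2A cells (4,500/well, DMEM with 0.5% FBS) were treated with compound at a single 50 µM final concentration, stimulated with 6 nM IGF for 20 min at 37 °C, and lysed. Phospho-Akt Ser473 was read by HTRF as 665/615 ratio ×10^4.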
p53 reactivation: mutant p53 re-activation in reporter cells; H1299 p53-A138V BP100-luciferase reporter, luminescence, 24 h; Potency, µM (doses to about 92.2 µM), for inactives: top-dose activity change, positive = activation, hits mostly activators; hit rate 0.063% among 320,000; AID 504706; active = well fitted activation curve with a large enough effect; inconclusive = small, poorly fitted or top-dose-only effect; inactive = no such curve, though single readings can be large or run the other way; also: potency is read from the fitted curve at half-maximal effect; % of control where 0% means no effect; nearly all actives have a fitted effect of over 45% in size
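H1299 (p53-null), stable ts p53-A138V + BP100-Luc; 1000 cells/well, Opti-MEM/10% FBS; cpd 4 pt, 1:5; 24 h, 37 deg C, 5% CO2; detection reagent 10 min RT; luminescence.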
TSHR antag: human thyrotropin receptor antagonism; P16473; TSHR-expressing cells, TSH-stimulated cAMP HTRF, 2 h; stronger effect = lower value; activity change, negative = inhibition, % at 11.5 µM; hit rate 0.2% among 330,000; AID 504810;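 active = activity change below a set negative limit, meaning inhibition stronger than a set level, cut at about -70% in these data; inconclusive = activity change between two set negative limits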; also: % is scaled to controls: 0 for no effect and ±100 for the full control effect
Target sequence (P16473 whole entry, looked up): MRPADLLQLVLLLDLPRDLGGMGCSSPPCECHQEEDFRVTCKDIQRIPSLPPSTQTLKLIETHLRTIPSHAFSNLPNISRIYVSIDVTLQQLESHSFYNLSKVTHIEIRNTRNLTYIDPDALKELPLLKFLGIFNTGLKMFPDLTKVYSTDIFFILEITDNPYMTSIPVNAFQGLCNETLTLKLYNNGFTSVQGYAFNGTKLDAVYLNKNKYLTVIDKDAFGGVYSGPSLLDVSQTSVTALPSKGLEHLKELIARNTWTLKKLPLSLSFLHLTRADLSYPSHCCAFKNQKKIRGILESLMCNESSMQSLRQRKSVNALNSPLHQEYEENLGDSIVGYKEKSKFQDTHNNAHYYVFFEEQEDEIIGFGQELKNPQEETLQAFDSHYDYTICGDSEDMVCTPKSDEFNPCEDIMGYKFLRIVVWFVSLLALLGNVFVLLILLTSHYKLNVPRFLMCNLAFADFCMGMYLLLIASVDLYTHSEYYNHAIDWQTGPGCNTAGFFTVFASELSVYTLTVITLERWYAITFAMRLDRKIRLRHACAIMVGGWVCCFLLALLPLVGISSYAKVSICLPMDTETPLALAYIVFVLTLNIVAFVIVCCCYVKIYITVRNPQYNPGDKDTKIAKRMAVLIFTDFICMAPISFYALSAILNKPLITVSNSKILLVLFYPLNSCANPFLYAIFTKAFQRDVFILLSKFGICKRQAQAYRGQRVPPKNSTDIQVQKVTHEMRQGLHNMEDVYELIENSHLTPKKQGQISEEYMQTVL
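Freshly harvested TSHR cells receive pin-tooled compound, then EC80 TSH at 4nM final. After 2 hours at 37 deg C, antibody in lysis buffer and cAMP-d2 are added; 30 minutes at ambient temperature precede the HTRF read.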
Rango dissoc inh: inhibition of RanGTP-driven Rango-importin beta dissociation; O95149+P62826; Biochemical FRET Rango-importin beta, RanGTP-induced dissociation; Potency, µM (doses to about 46.1 µM), inactives show at the top dose activity change, negative = inhibition; hit rate 0.071% among 340,000; also: potency is read from the fitted curve at half-maximal effect; % of control where 0% means no effect; nearly all actives have a fitted effect of over 45% in size
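Compounds preincubate 5 min with complex of recombinant Rango and importin beta in PBS with 1 mM DTT. Ran (0.6 uM) loaded with 2 mM GTP plus 0.2 uM RCC1 starts dissociation; FRET is recorded 45 min later.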
* marks the source's active call; other numbers are inactive results; i = inactive; ? = inconclusive; . = not tested or not shown; [ ] = another dose, or the depositor's remark. Unless noted, calls follow the shape of the full dose curve.

SMILES	Rango complex inh	pAkt inh	p53 reactivation	TSHR antag	Rango dissoc inh
COc1cccc(-c2nc(CS(=O)(=O)CC(=O)N3CCN(c4ccccn4)CC3)c(C)o2)c1	2.6%	i	-5.1%	2.4	6.2%
Cc1ccc(C(=O)N2CCN(c3ccc(F)cc3)CC2)cc1S(=O)(=O)N1CCCCC1	-3.5%	i	-17.6%	-14.1	-12.4%
CC(=O)Nc1ccc(NC(=O)CSc2nnc(-c3cccs3)n2C)cc1	0.3%	i	3.4%	6.7	0.0%
Cc1ccc2nc(-c3ccc(N4C(=NC(=O)CCC(=O)O)SC5CS(=O)(=O)CC54)cc3)sc2c1 (configuration not stated)	3.9%	i	?	-8.3	9.7%
Cc1ccccc1C(=O)c1cccn1CC(=O)NCCCN1CC(C)CC(C)C1 (configuration not stated)	-0.7%	i	-8.5%	9.9	-3.4%
COc1ccc(NC(=O)CCc2c(C)nc3nc(C)nn3c2C)cc1	1.3%	-117.5%*	0.1%	-1.8	-1.5%
CC(=O)Nc1sc2c(c1C(c1ccccn1)N1CCCC1)CCCC2 (configuration not stated)	-1.2%	i	2.4%	26.1	-1.3%
CCC1(C)CC(=O)N(c2ccc(C(=O)O)c(O)c2)C1=O (configuration not stated)	-3.1%	-113.8%*	4.8%	1.4	7.0%
Cc1nc2ccc(NC(=O)c3cc([N+](=O)[O-])cc([N+](=O)[O-])c3Cl)cc2s1	-2.5%	i	?	-76.2*	-22.6%
O=[N+]([O-])/C(C=Nc1ccccc1O)=C\Nc1ccccc1O	3.2%	i	-2.6%	13.8	-1.4%
CCCCn1c(SCC(=O)Nc2ccc(NC(C)=O)cc2)nc2ccccc2c1=O	7.0%	i	.	5.5	12.0%
O=C(NCCCSc1ccccc1)c1cc(Br)ccc1O	0.1%	i	3.0%	18.4	21.6%
CCOC(=O)c1ccc(COC(=O)CCc2nc3ccccc3[nH]c2=O)o1	4.5%	-103.0%*	2.3%	-7.1	-15.2%
Cc1nnc(SCC(=O)N2CCOCC2)c2ccccc12	3.2%	-114.7%*	?	-9.3	1.4%
COc1cccc(/C=N/Nc2nc3ccccc3n3cnnc23)c1	?	i	1.2%	-10.8	?
COc1cccc2sc3cc(NCc4ccc5c(c4)OCO5)ccc3c(=O)c12	?	i	-2.0%	-10.1	20.6µM*
CC1CCN(Cc2c(C(=O)N/N=C/c3cc(Cl)ccc3O)nnn2-c2nonc2N)CC1	-2.3%	i	1.0%	-99.9*	-0.1%
CN(C(=O)COC(=O)c1ccc2c(c1)NC(=O)CS2)C1CCS(=O)(=O)C1 (configuration not stated)	1.7%	-108.0%*	1.3%	20.4	6.7%
CCOC(=O)C1=C(COC(=O)CNC(=O)c2cc(OC)c(OC)c(OC)c2)NC(=O)NC1C (configuration not stated)	-2.8%	i	7.7%	1.8	14.6%
COc1ccc(-c2cc(-c3ccc(Cl)cc3)c(C#N)c(SCC(=O)O)n2)cc1	?	i	10.8%	-71.6*	-3.8%
O=C(O)c1cc(O)c2c(c1)[C@@H]([C@H]1c3cc(C(=O)O)cc(O)c3C(=O)c3c(O[C@@H]4O[C@H](CO)[C@@H](O)[C@H](O)[C@H]4O)cccc31)c1cccc(O[C@@H]3O[C@H](CO)[C@@H](O)[C@H](O)[C@H]3O)c1C2=O	?	i	-11.9%	-79.0*	?
COc1cccc(-c2nc(CS(=O)(=O)CC(=O)NC3CCCCCC3)c(C)o2)c1	-0.9%	i	-2.6%	-97.0*	7.6%
CCS(=O)(=O)c1ncc(Cl)c(C(=O)Nc2ccc(S(=O)(=O)N(C)c3ccccc3)cc2)n1	0.0%	i	-21.0%	-91.8*	-7.8%
CC(=O)c1coc2c1cc(O)c1ccccc12	1.3%	i	9.5%	-1.7	-5.2%
COc1cccc(NC(=O)Nc2nnc([C@H]3C[C@H](O)[C@@H](CO)O3)s2)c1	.	i	.	.	.
SMILES	Rango complex inh	pAkt inh	p53 reactivation	TSHR antag	Rango dissoc inh
C[N+](C)(C)CC(=O)N1CCN(c2ccc3ccccc3n2)CC1	0.1%	i	-3.6%	2.7	7.7%
COc1ccc(NS(=O)(=O)N2CCOCC2)cc1	0.0%	i	6.3%	7.4	-13.3%
COc1ccc(NC(=O)N[C@@H](CCSC)C(=O)O)cc1Cl	-3.0%	-115.0%*	1.3%	-0.1	-14.0%
CC1CN(C(=O)CCN2C(=O)c3ccccc3C2=O)CC(C)O1 (configuration not stated)	-2.7%	-116.7%*	-8.6%	1.3	6.2%
Oc1ccc(/C=N/NC(=S)NCc2ccco2)cc1	-2.0%	-115.7%*	-1.9%	.	0.1%
O=C(Nc1ccc(S(=O)(=O)Nc2nccs2)cc1)c1cnc(Cl)c(Cl)c1	?	i	-2.4%	11.3	10.3µM*[inhibitor]
CCCCn1nnnc1SCC(=O)NNC(=O)c1ccco1	2.0%	i	1.9%	0.2	-13.2%
Nc1c(-c2ccc(Cl)cc2)cnn1-c1cccc(C(F)(F)F)c1	3.4%	-113.2%*	7.5%	-8.3	1.3%
O=S1(=O)CC(O)C(N=Nc2c(O)n(Cc3ccccc3)c3ccccc23)C1 (configuration not stated)	-6.8%	i	-1.3%	-12.6	-27.2%
Cc1ccc(C(=O)CSc2nnc(-c3ccco3)n2Cc2ccccc2)cc1	-3.9%	-108.9%*	10.4%	-5.4	27.6%
O=C(NCc1ccccc1)c1cc(C2CCCCN2C(=O)c2ccc(Cl)cc2)on1 (configuration not stated)	.	i	.	.	.
CCOC(=O)c1cc(-c2ccc3c(c2)OCO3)nc2onc(C)c12	?	-116.7%*	16.7%	7.6	-20.2%
CC(C)c1ccc(NC2CCCN(C(=O)CN3CCCC3=O)C2)cc1 (configuration not stated)	-1.4%	i	1.6%	-6.4	17.3%
CC(=O)Oc1c(I)cc(I)cc1C(=O)Nc1ccc(Cl)cc1	6.3%	i	-10.1%	-106.4*	0.9%
N#C/C(=C\c1cc(Cl)ccc1O)C(=O)NC1CCCCC1	0.5%	.	1.4%	30.8	-10.4%
COc1cccc(NC(=O)CSc2nnc(-c3cccs3)n2C)c1	2.0%	-107.2%*	-13.6%	26.4	7.3%
O=C(O)c1ccc(NC2=C(Cl)C(=O)c3ccccc3C2=O)cc1	2.9%	i	-14.6%	-86.8*	-10.4%
O=C(Nc1ccccc1C(=O)N1CCN(CCO)CC1)c1cccc([N+](=O)[O-])c1	4.4%	i	9.4%	9.5	1.0%
Cc1ccc(C(Sc2ccccc2)C(Cn2cncn2)C(=O)c2ccccc2)cc1 (configuration not stated)	-0.6%	-103.8%*	13.4%	51.3	-3.9%
C=CCOC(=O)CCCC(=O)NC1CCCCC1	-4.9%	-127.7%*	4.1%	1.7	0.1%
Cc1cccc(N2CC(C(=O)Nc3nccs3)CC2=O)c1C (configuration not stated)	-0.6%	i	-1.6%	3.3	-0.3%
CCc1ccc(-n2c(SCc3c(C)noc3C)nnc2-c2ccncc2)cc1	-1.9%	i	0.6%	-6.9	11.6%
Cn1nc(C(F)(F)F)c(C#N)c1N1CCN(c2ccccc2F)CC1	-0.7%	-107.0%*	.	.	8.3%
